Laboratory results from PubChem BioAssay AID493170 (National Center for Advancing Translational Sciences (NCATS), 2011).
Inconclusive results are not listed. Entries that show only a call come without a potency. Activity calls are given as the source filed them. Calls follow the shape of the dose curve; as a rule, active = well fitted inhibition curve with a large enough effect; inconclusive = small, poorly fitted or top-dose-only effect, or effect the other way; inactive = flat fitted curve, though single readings scatter.

Molecular target: Ubiquitin carboxyl-terminal hydrolase 2 (Homo sapiens) (UniProt O75604)
Test: Ub-rhodamine 110 based assay for inhibitors Ubiquitin-specific Protease USP2a; also: nearly all actives have a fitted effect of over 50% in size
Conditions: USP2a Ub-rhodamine110 cleavage, fluorescence; series mostly up to 38.3 µM
How it was run: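 5 nM USP2a preincubated with compounds for 30 min at RT in 20 mM Tris-HCl pH 8.0, 2 mM CaCl2, 2 mM beta-mercaptoethanol, 0.05% CHAPS. Cleavage of 150 nM Ub-rhodamine 110 read kinetically (Ex 485/Em 531) for 7 min.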
Potency is read from the fitted curve at half-maximal effect.

Chain of Ubiquitin carboxyl-terminal hydrolase 2 (Homo sapiens) (O75604 whole entry, looked up): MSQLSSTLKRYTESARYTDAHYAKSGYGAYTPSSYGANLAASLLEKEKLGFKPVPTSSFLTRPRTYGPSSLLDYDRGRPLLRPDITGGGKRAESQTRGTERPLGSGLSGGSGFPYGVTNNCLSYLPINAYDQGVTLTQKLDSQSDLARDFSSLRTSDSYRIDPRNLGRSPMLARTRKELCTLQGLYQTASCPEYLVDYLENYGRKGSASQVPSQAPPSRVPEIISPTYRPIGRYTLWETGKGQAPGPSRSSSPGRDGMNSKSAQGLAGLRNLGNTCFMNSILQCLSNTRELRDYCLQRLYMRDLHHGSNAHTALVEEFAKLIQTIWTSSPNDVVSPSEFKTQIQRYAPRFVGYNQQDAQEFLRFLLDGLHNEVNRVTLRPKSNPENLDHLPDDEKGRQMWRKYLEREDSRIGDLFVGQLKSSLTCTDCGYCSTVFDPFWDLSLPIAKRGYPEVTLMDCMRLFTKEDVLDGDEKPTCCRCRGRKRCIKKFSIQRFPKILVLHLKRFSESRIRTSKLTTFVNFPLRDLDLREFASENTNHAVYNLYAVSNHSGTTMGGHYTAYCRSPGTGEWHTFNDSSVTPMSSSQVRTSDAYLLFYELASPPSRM

O=C(COC(=O)c1cc(-c2ccc(Cl)s2)nc2ccccc12)NCc1ccco1
Potency: 11.2 µM (active)

O=[N+]([O-])c1cc(-c2nnc(Nc3ccccc3)c3ccccc23)ccc1N1CCOCC1
Potency: inactive

COc1ccc(O)c(-c2cc(-c3ccc(F)cc3)n[nH]2)c1
Potency: inactive

CCN(CC)S(=O)(=O)c1ccc(Cl)c(NC(=O)COC(=O)c2c(C)noc2C)c1
Potency: inactive

CN(C)CCOCCP(=O)(c1ccccc1)c1ccccc1
Potency: inactive

Cc1ccc(S(=O)(=O)N2[C@@H](c3ccc(C(C)(C)C)cc3)C(C(=O)O)=CC[C@H]2c2ccc(Cl)c(Cl)c2)cc1
Potency: 10 µM (active)

CC(C)Cn1c(SCC(N)=O)nnc1-c1cccc(S(=O)(=O)N2CCOCC2)c1
Potency: inactive

CCn1c2ccccc2c2nc3ccccc3nc21
Potency: inactive

CC(=O)c1ccc(Nc2ncnc3c2oc2ccccc23)cc1
Potency: inactive

COc1ccc(NC(=O)CSc2nnc(-c3ccccc3Cl)n2Cc2ccco2)c(OC)c1
Potency: inactive

Cc1nc(NC(C)C)c2cnn(CCc3ccccc3)c2n1
Potency: inactive

Cc1ccc(NC(=O)c2onc(C)c2Cl)cc1
Potency: inactive

COc1ccc(-c2csc(N3CCN(C(=O)c4ccco4)CC3)n2)cc1
Potency: inactive

Cc1ccc(C(=O)N(C)CC(=O)Nc2cccc(C)c2C)o1
Potency: inactive

Cc1cc(C)c(NC(=O)C[N+](C)(C)CC(O)COc2cccc3ccccc23)c(C)c1 (centres undefined)
Potency: inactive

CCN=C1SC(C(=O)Nc2cccc(OCC)c2)CC(=O)N1CC (centres undefined)
Potency: inactive

O=C(CSc1nnc(SCc2ccccc2)s1)N/N=C/C=C/c1ccco1
Potency: 6.31 µM (active)

O=C1OC[C@@H]2CCCN2C(=O)[C@@H](CC(=O)N(CCO)Cc2ccccc2)C/C=C\C[C@@H]1Cc1ccc(F)cc1
Potency: inactive

CC(C)n1nc(C(=O)Nc2ccccc2N2CCOCC2)c2ccccc2c1=O
Potency: inactive

COC(=O)c1c(O)c2c([nH]c1=O)CCCC2
Potency: inactive

CC(C)(C)C1CCC2(CC1)Nc1cccc3cccc(c13)N2
Potency: inactive

Cc1ccc(N2CN=c3s/c(=C\c4cccnc4)c(=O)n3C2)cc1
Potency: inactive

CC1(C)CC(=O)C2=C(C1)NCN(CCCN1CCOCC1)C2
Potency: inactive

CC(C)C(=O)Nc1ccc(C(=O)N2CCCCCC2)cc1
Potency: inactive

COc1ccc(CC(NC(C)=O)C(=O)NC2CCN(c3nc(C)cc(C)c3C#N)CC2)c(OC)c1 (centres undefined)
Potency: inactive

COc1cccc(NC(=O)c2ccccc2-c2nc(-c3cccc(C)c3)no2)c1
Potency: inactive

COc1cccc(NC(=O)Cc2ccccc2)c1
Potency: inactive

CC1(C)CC(=O)C2=C(C1)Oc1ncn(CCCO)c(=N)c1C2c1ccccc1 (centres undefined)
Potency: inactive

CCOC(=O)Cn1c(=O)oc2cc(S(=O)(=O)Nc3cc(Cl)ccc3OC)ccc21
Potency: inactive

COc1ccc(/C=C2/SC(=S)N(c3ccc(S(=O)(=O)Nc4nccs4)cc3)C2=O)cc1
Potency: 3.16 µM (active)

Cc1ccc(C(=O)C(=S)N2CCOCC2)cc1
Potency: inactive

O=C(CSc1nc(N2CCCCC2)nc(N2CCCCC2)n1)N1CCN(c2ccccc2)CC1
Potency: inactive

CC(=O)Nc1cc[n+](CC(=O)c2ccc(Cl)cc2)cc1
Potency: inactive

Cc1cccn2c(=O)c3cc(C(=O)NCCN4CCOCC4)c(=N)n(CCN4CCOCC4)c3nc12
Potency: inactive

Cc1ccc(C(C(=O)NC2CCCC2)N2CCc3ccccc32)cc1 (centres undefined)
Potency: inactive

O=C1Nc2ccc(S(=O)(=O)N3CCCCCC3)c3cccc1c23
Potency: inactive

CCCCC1CCC(C(=O)Nc2ccc(S(=O)(=O)Nc3nccs3)cc2)CC1 (centres undefined)
Potency: 10 µM (active)

Cc1ccc(NC(=O)Cn2nc(C)c3ccccc3c2=O)cc1F
Potency: inactive

CC(=O)c1c(N2CCCC2)[nH]c(-c2ccccc2)nc1=S
Potency: inactive
